Many of the other results were omitted from the sample, so hits are more common in it than they were.
PI5P4Ka inh: inhibitors of human PI5P4K alpha. P48426. PI5P4Kalpha enzyme, ADP-Glo luminescence, 60 min; stronger effect = lower value. max response, %. actives 1.2% (n = 330,000). AID 652105; active = max response of -50% or lower; inconclusive = between -30% and -50%; inactive = -30% or higher; note: value at the top dose of about 77 µM
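ADP-Glo luminescence end-point read after a 60 min room-temperature kinase reaction of PI5P4Kalpha plus substrate, initiated with ATP at 5 microM final. Buffer: 0.038 M HEPES pH 7.4, EGTA, 0.1% CHAPS, 5% DMSO.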
PI4K2A block: blocks human PI4K2A kinase activity; Q9BTU6; purified PI4K2A, ADP-Glo luminescence, 1 h; stronger effect = lower value; activity change, negative = inhibition, % at 76.9 µM; actives 0.13% (n = 420,000); AID 1346378; in the data active = activity change below about -50%; inconclusive = mostly about -30% to -49%;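 note: -100% = wells without enzyme as full effect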
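PI4K2A activity was measured by ADP-Glo luminescence: enzyme (4 ug/mL stock) and phosphatidylinositol (1.2 mM stock) in Tris pH 7.5/MgCl2/EGTA/Triton X-100 buffer were reacted with ATP (300 microM stock) for one hour at ambient temperature.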
PGK inhibitor: blocks T. brucei phosphoglycerate kinase; actives 0.043% (n = 380,000); Potency, µM (highest dose often 57.5 µM), for the others: top-dose activity change, negative = inhibition, hits mostly inhibitors; P07378; PGK/GAPDH coupled, Kinase-Glo luminescence, 60 min; AID 602233; note: potency is the fitted concentration of half-maximal effect; nearly all actives have a fitted effect of over 60% in size
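Recombinant glycosomal PGK reaction used 1,3-bisphosphoglycerate generated in-well by GAPDH (100nM final) in 100mM TEA pH 7.6, 5mM MgCl2, 0.01% Tween-20. After 60 minutes at room temperature, ATP was read by Kinase-Glo Plus luminescence end-point.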
Pin1 inh: blocks the human prolyl isomerase Pin1. Pin1 FP peptide displacement, HiFluor488, 10 min. Potency, µM (top dose mostly 115 µM), inactives show top-dose activity, negative = inhibition, hits mostly inhibitors. AID 504891. Q13526. actives 0.009% (n = 390,000); active = well fitted inhibition curve with a large enough effect in the polarisation, with a control signal flat, not every such curve was filed as active; inconclusive = small, poorly fitted or top-dose-only effect, or effect the other way, or a change in a side signal; inactive = no such curve, though single readings can be large or run the other way; the % refers to the polarisation; note: potency is the fitted concentration of half-maximal effect
Target sequence (Q13526 whole entry, looked up): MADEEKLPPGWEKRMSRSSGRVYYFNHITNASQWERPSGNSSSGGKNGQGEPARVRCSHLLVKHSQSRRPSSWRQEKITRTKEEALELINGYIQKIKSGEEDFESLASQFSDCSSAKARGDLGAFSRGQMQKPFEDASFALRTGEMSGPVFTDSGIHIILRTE
Tb PFK block: T. brucei PFK enzyme inhibition; T. brucei PFK, ADP-Glo luminescence; Potency, µM (series often up to 57.5 µM), for inactives: at the top dose activity, negative = inhibition, usual class: inhibitors; actives 0.17% (n = 330,000); AID 485367;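 note: potency is the fitted concentration of half-maximal effect; 0% = uninhibited 1x PFK enzyme wells and -100% = no-enzyme wells; nearly all actives have a fitted effect of over 60% in size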
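ADP-Glo luminescence quantified ADP after 45 min at room temperature, with 1.25 nM T. brucei PFK, 0.1 mM ATP and 0.5 mM fructose-6-phosphate in pH 8.0 TEA buffer. qHTS titrations up to 57 µM; curves classified by quality.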
Numbers without * were called inactive; i = inactive; ? = inconclusive; . = no result shown. Unless noted, calls come from the whole dose curve; as a rule, active = well fitted curve in the direction sought with a large enough effect; inconclusive = small, poorly fitted or top-dose-only effect, or another doubt; inactive = no such curve, though single readings can be large; an effect the other way counts as inactive or inconclusive. Unless noted, % is set by controls: 0 for no effect and ±100 for the full control effect.

SMILES	PI5P4Ka inh	PI4K2A block	PGK inhibitor	Pin1 inh	Tb PFK block
CCCCC(=O)O[C@]1(C(=O)CO)[C@@H](C)C[C@H]2[C@@H]3CCC4=CC(=O)C=C[C@]4(C)[C@@]3(F)[C@@H](O)C[C@@]21C	.	-1.8	.	.	.
CCNc1nc(C#N)nc2c1ncn2-c1cccc(Cl)c1	.	.	.	13.8%	.
Cc1oc(-c2ccc3c(c2)OCCO3)cc1C(=O)O	-28.0	-74.6*	?	1.4%	-13.7%
O=C(Cc1c(F)cccc1Cl)Nc1cccc(S(=O)(=O)NC2=NCCCCC2)c1	7.8	-5.7	-8.3%	-2.2%	1.6%
Cc1ccc(/C=C/C(=O)O)cc1S(=O)(=O)N(C)CCO	-64.1*	0.0	i	-0.2%	-7.3%
COc1ccc(C2Nc3ccccc3C(=O)N2CCc2ccc(Cl)cc2Cl)cc1COc1ccc(NC(C)=O)cc1 (stereo not given)	.	.	.	-5.3%	.
c1c[nH]c(C2CCN(c3ncc(-c4ccc5c(c4)OCCCO5)s3)CC2)n1	.	.	.	4.3%	.
Cc1cc(N2C(=O)C(O)=C(C(=O)c3cc4ccccc4o3)C2c2ccc(Cl)cc2)no1 (stereo not given)	-72.4*	1.0	i	-0.3%	0.9%
Cc1[nH]n(-c2ccccc2)c(=S)c1C=NCCCN=Cc1c(C)[nH]n(-c2ccccc2)c1=S	-75.7*	0.5	0.9%	-10.3%	-21.2%
CCOC(=O)N(O)c1ccc(C=Cc2ccccc2)cc1	-27.8	4.4	28.2µM*	2.1%	.
COc1ccc(NS(=O)(=O)c2cccc(C(=O)NNC(=O)c3ccccc3O)c2)cc1	-12.6	2.6	9.7%	-0.6%	1.2%
CCOC(=O)C1=C(C)N(C[C@@H]2CC[C@@H](Cc3ccc(-c4ccccc4)cc3)O2)C(=O)NC1c1ccc(SCc2ccco2)c([N+](=O)[O-])c1 (stereo not given in full)	-69.7*	-16.8	-9.4%	?	-7.1%
Nc1nnnn1/N=C/c1ccccc1C(F)(F)F	-55.9*	-4.7	i	1.8%	1.2%
O=C(COCCOCCOCC(=O)Nc1c(I)cc(I)c(C(=O)O)c1I)Nc1c(I)cc(I)c(C(=O)O)c1I	.	-1.9	.	.	.
O=C(/C=C/c1cccs1)Nc1ccc([N+](=O)[O-])cc1	-12.7	5.4	-3.5%	5.3%	-0.9%
O=S1(=O)N=C(OCc2ccccc2)c2ccccc21	.	.	.	-1.4%	.
CCCCCCSc1ccc([C@@H]2[C@@H]3C(=O)N(CC)C(=O)[C@@H]3[C@]3(C(=O)OC)CCCCN23)cc1	11.2	-51.8*	-8.2%	13.0%	4.8%
CC(C)(C)c1ccc(-c2nnc(SCc3cccc4ccccc34)n2Cc2ccco2)cc1	.	-7.7	.	.	.
Oc1c(Cl)cc(Cl)cc1/C=N/NC(=S)NC1CC2C=CC1C2 (stereo not given)	-61.1*	12.2	-1.0%	-1.9%	1.7%
c1ccc(Cn2c(SCc3nc4ccccc4s3)nnc2-c2ccco2)cc1	-73.5*	?	-8.9%	-14.9%	-11.2%
Cc1ccc(NS(=O)(=O)c2cc([N+](=O)[O-])ccc2NNC(=S)Nc2cccc(Cl)c2)c(C)c1	-66.6*	-1.9	-19.0%	1.1%	-6.6%
N#CC(C#N)=C(N)/C(C#N)=C/c1cc(O)c(O)c(O)c1	-67.4*	-16.5	-27.7%	?	?
CCc1oc2c(C)c(O)ccc2c(=O)c1-c1ccc2ccccc2n1	.	-51.6*	-1.0%	-0.3%	-5.4%
N#Cc1nc(Nc2cccc(Br)c2)nc(NC2CCCC2)n1	.	.	.	69.1%	.
O=C(NC(=S)N1CCCC1)c1ccc(Cl)cc1	-10.4	6.1	0.6%	-2.4%	-1.0%
CCOc1ccc(-n2c(SCc3cccc4ccccc34)nnc2-c2ccc(C)cc2)cc1	.	3.1	.	.	.
CC(C)CCn1c(SCC(=O)N2CC(=O)Nc3ccccc32)nc2scc(-c3cccs3)c2c1=O	-67.0*	-21.6	-3.1%	?	-1.1%
O=c1ccc(N=Nc2ccccc2)ccc1O	-0.4	-60.0*	-11.6%	?	-27.2%
O=C(OCC(=O)c1ccc(Cl)s1)c1ccccn1	-14.8	-0.7	-2.4%	3.5%	11.8%
CCCCCc1c2c(cc(O)c1C(=O)O)OC(=O)c1c(cc(OC)cc1C(=O)CCCC)O2	?	-0.3	-10.4%	17.8µM*	0.0%
